Rows were chosen to be rich in hits. Some 3.1% of all compounds tested hit in one or more screens of this group.
dFosB activator: mouse delta FosB homodimer activation; P13346; purified delta FosB, TAMRA-CDK5 oligo fluorescence polarization; percent of positive-control signal above neutral wells; activation, % at 25 µM; 340,000 compounds, 0.99% hits; AID 493131;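 active = mean activation above about 17%, with every replicate also reaching it, limit read from the data, passing the limit was not always enough; inconclusive = only one of the two conditions met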
GSIS activator: primary screen for activators of insulin secretion dependent on glucose, INS-1E cells, GLuc reporter luminescence. 370,000 compounds, 0.61% hits. activation, % at 16.6 µM. INS-1E GLuc reporter insulin secretion, 2-3 h;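 active = lowest replicate activation of at least 40%, so every replicate reaches that level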;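 note: 0% = median of neutral control wells and 100% = median of IBMX positive control wells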
RAD54 branch: blocks human RAD54 Holliday junction branch migration; FAM/BHQ fluorescence; inhibition, % at 10.4 µM; Q92698; 360,000 compounds, 0.14% hits;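 active = mean normalized replicate activity at least 40 and at least half of replicates scoring 40 or more; inconclusive = only one of the two criteria met; inactive = mean below 40 and under half of replicates reaching 40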;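 note: 0% = median of neutral control wells and 100% = median of positive control wells; inhibitors cause a drop in the FAM fluorescence signal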
RAD52 anneal inh: inhibitors of human RAD52 DNA annealing; P43351; recombinant RAD52 DNA annealing, FRET fluorescence; AID 651710; inhibition, % at 18.7 µM; 360,000 compounds, 0.46% hits;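 active = every replicate showing at least 50% inhibition; inconclusive = mean inhibition at least 50% but not in every replicate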
DENV2 CPE rescue: inhibitors of DENV2 cytopathic effect. AID 651640. 350,000 compounds, 1.7% hits. CPE inhibition, % at 9.99 µM. DENV2-infected cells, cytopathic effect rescue, plate reader; in the data active = CPE inhibition above about 20%, passing the limit was not always enough; inconclusive = no clear call, values can overlap the other calls; tested in BHK-21 cells;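 note: 0% = median of neutral control wells and 100% = median of positive control wells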
AF4-AF9 inh: MLL-AF4/AF9 protein interaction inhibition; AID 651704; 350,000 compounds, 0.47% hits; AlphaScreen, biotin-AF4 peptide binding to FLAG-AF9; inhibition, % at 10 µM; P42568;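 active = every replicate reaching a set inhibition limit, whatever the replicate mean, cut at about 25% in these data; inconclusive = mean inhibition reaches that limit but some replicates miss it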;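 note: 0% = plate neutral control median and 100% = total signal loss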
Target sequence (P42568 whole entry, looked up): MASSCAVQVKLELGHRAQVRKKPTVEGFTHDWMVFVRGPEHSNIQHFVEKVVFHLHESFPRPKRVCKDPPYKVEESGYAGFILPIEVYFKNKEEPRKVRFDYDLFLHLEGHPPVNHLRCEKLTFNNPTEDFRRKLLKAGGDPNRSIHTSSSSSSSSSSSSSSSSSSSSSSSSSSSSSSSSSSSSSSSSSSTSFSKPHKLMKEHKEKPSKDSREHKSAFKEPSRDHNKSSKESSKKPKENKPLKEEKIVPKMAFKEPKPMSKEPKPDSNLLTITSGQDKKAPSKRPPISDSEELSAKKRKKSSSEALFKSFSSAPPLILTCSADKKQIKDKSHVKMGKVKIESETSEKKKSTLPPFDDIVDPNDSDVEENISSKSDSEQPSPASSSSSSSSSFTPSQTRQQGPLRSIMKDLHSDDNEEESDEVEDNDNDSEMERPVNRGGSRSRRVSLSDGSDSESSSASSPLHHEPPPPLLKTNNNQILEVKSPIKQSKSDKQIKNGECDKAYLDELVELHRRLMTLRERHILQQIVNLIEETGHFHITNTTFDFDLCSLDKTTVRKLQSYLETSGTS
* marks the source's active call; other numbers are inactive results; ? = inconclusive; . = no result given.

SMILES	dFosB activator	GSIS activator	RAD54 branch	RAD52 anneal inh	DENV2 CPE rescue	AF4-AF9 inh
CCC(=O)N[C@H]1C=C[C@H](CC(=O)NCc2cc(F)cc(F)c2)O[C@@H]1CO	.	3.7	-3.8	-12.2	?	-1.1
COCC(=O)N1[C@H](CO)[C@@H](c2ccccc2)C12CN(C(=O)Nc1ccccc1F)C2	.	5.0	.	-4.3	18.0	-1.6
COc1ccccc1CN1CCCC(N2CCN(c3ccccc3OC)CC2)C1 (stereo not drawn)	-2.1	6.1	4.3	-8.3	29.0*	8.7
C[C@@H]1CCCCO[C@@H](CN(C)Cc2ccc(Cl)c(Cl)c2)[C@H](C)CN([C@H](C)CO)C(=O)c2cc(N(C)C)ccc2O1	.	-23.2	6.7	-43.8	3.2	60.7*
c1csc(C2Nc3cccc4cccc(c34)N2)c1	36.4*	.	-5.4	.	.	.
Cc1[nH]nc(SCC(=O)NCCc2ccccc2)c1[N+](=O)[O-]	-7.9	-3.7	.	-1.3	-2.0	0.2
C[C@H](CO)N1C[C@H](C)[C@@H](CN(C)C)Oc2ccc(NC(=O)Nc3cccc4ccccc34)cc2CC1=O	.	-2.3	7.4	24.5	38.8*	4.6
COc1cccc(-c2ccc3n(c2=O)C[C@H]2[C@H](CO)[C@@H](C(=O)N(C)C)[C@@H]3N2CC2CC2)c1	.	5.0	2.8	-11.0	5.0	-2.1
N#Cc1sc2nc3c(c(-c4cccnc4)c2c1N)CCC3	1.0	46.1*	-2.3	-17.2	.	.
COc1cc(C(=O)Nc2ccccc2C(=O)NCc2cccnc2)cc(OC)c1OC	-7.2	16.2	3.6	-10.7	2.9	-5.9
Cc1ccc(S(=O)(=O)N2CC[C@@H]3[C@H](CO)Nc4ccc(-c5ccccc5F)cc4[C@@H]32)cc1	.	18.4	7.4	3.8	147.2*	-8.4
C#CCOCCOCCOCCNc1nc(N2CCN(C(=O)[C@H]([C@@H](C)CC)n3cc([C@@H](N)Cc4ccc(O)cc4)nn3)CC2)nc(N2CCN(C(=O)[C@H](Cc3cc4ccccc4[nH]3)n3cc([C@@H](N)CC(C)C)nn3)CC2)n1	23.4*	.	-7.5	.	.	.
C[C@H]1CN([C@@H](C)CO)C(=O)c2cc(NS(=O)(=O)c3ccc(F)cc3)ccc2O[C@H]1CN(C)Cc1ccc(C(F)(F)F)cc1	.	-8.1	4.4	-6.5	-4.3	0.1
O=C(Nc1ccc(S(=O)(=O)N2CCOCC2)cc1)c1ccc(=O)[nH]c1	.	42.8*	.	-9.8	-2.9	-3.2
C[C@H](CO)N1C[C@H](C)[C@@H](CN(C)C(=O)Nc2ccc(C(F)(F)F)cc2)OCCCC[C@H](C)Oc2ccc(NS(=O)(=O)c3ccc(F)cc3)cc2C1=O	.	12.7	3.2	-46.8	94.5*	-4.5
O=C(C1CCC1)N1CC2(C1)[C@H](c1ccccc1)[C@H](CO)N2Cc1ccc(Cl)cc1	.	-9.1	.	-7.1	4.6	4.6
O=C(NCCCN1CCOCC1)/C(=C/c1ccc(-c2cccc([N+](=O)[O-])c2)o1)NC(=O)c1ccccc1	.	-3.0	23.1	-27.0	3.8	12.6
COCCCNC(=O)c1cc2c(=O)n(C)c3ccccc3c2n1C	-17.3	5.4	13.9	-21.0	5.1	1.0
COc1ccc2c(c1)C(=NNC(=O)c1ccccn1)c1cc(OC)ccc1-2	-16.7	146.4*	.	.	.	.
O=C(c1ccccc1)N1CC(=O)N2[C@H](CO)[C@H](c3ccc(C4=CCCC4)cc3)[C@@H]2C1	.	9.2	.	-5.9	-3.6	1.7
Cc1cc(C)cc(Cn2c3ccc(NC(=S)NCc4ccccc4F)cc3c(=O)n2C)c1	.	56.0*	6.3	-32.8	-10.8	-1.6
CC(C)OC(=O)c1nn2c(C(F)(F)F)cc(-c3ccco3)nc2c1Cl	2.5	.	.	.	.	.
CO[C@H]1CN(C)C(=O)c2ccc(NC(=O)C3CCCCC3)cc2OC[C@@H](C)N(Cc2nccs2)C[C@@H]1C	.	-11.4	7.8	-28.6	-5.5	-2.1
CCC(=O)Nc1ccc2c(c1)C(=O)N(C)C[C@H](OC)[C@H](C)CN(Cc1ccccc1OC)[C@@H](C)CO2	.	1.1	-2.7	11.0	22.4*	-8.1
COc1ccc(C(=O)OCC(=O)NC(=O)NC2CCCC2)cc1OC	-16.5	55.5*	-21.9	-5.6	1.1	-1.1
CNC[C@@H]1Oc2c(NC(=O)Nc3ccc(C(F)(F)F)cc3)cccc2C(=O)N([C@@H](C)CO)C[C@@H]1C	.	-16.6	-2.0	0.2	0.4	1.5
CCCCOc1ccc(C(=O)NCC(=O)NCC(c2ccc(OC)cc2)N2CCOCC2)cc1 (stereo not drawn)	-7.8	.	-6.5	-0.7	11.3	-0.3

High-throughput results: PubChem BioAssay, Broad Institute
